Screening data from PubChem BioAssay.
aSyn rescue = rescues yeast growth from alpha-synuclein toxicity; 370,000 compounds, 0.14% hits; AID 652106; Potency, µM (series often up to 46.1 µM), inactives show at the top dose growth rescue (activation), hits mostly activators; Yeast expressing alpha-synuclein, growth rescue, BacTiter-Glo, 24 h; further: % of control where 0% means no effect; nearly all actives have a fitted effect of over 65% in size
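Readout is rescue of growth in alpha-synuclein-expressing yeast, so inhibitors of toxicity appear as activators. Growth after 24 hr at 30 deg C in galactose medium is quantified by luminescence.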
TDP43 rescue = rescues yeast growth from TDP-43 toxicity; TDP-43 expressing yeast growth rescue, BacTiter-Glo, 24 h; Potency, µM (series often up to 46.1 µM), inactives show at the top dose growth rescue (activation), actives largely listed as activators; 410,000 compounds, 1.8% hits; AID 652104; further: % of control where 0% means no effect; nearly all actives have a fitted effect of over 50% in size
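Cell-based yeast growth screen: TDP-43 expression induced in galactose, inoculum OD600=0.02 after raffinose pregrowth to mid-log. Read-out BacTiter-Glo luminescence at 24 hr, 30 deg C; inhibition of toxicity seen as signal increase.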
ClpP mod = qHTS Assay for Activators of ClpP; purified B. subtilis ClpP, FRET peptide cleavage, 20 min; 340,000 compounds, 1.9% hits; AID 651965, 2013; Potency, µM (top dose mostly 57.5 µM), for inactives: at the highest dose activity change, negative = active; active means well fitted falling curve with a large enough effect; inconclusive means small, poorly fitted or top-dose-only effect; inactive means no such curve, though single readings can be large or run the other way; further: the source files actives as falling curves though it sought activators and does not explain the sign; nearly all actives have a fitted effect of over 65% in size
Target sequence (P80244 whole entry, looked up): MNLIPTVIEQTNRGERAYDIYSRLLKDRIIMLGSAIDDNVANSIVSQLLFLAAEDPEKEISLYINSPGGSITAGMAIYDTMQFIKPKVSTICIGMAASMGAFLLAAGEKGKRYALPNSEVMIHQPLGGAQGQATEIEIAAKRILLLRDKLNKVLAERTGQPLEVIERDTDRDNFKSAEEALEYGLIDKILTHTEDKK
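Purified B. subtilis ClpP, 10 microg/mL final in Tris/HCl pH8 with KCl, BSA, glycerol and Tween-20, cleaved an Abz/nitrotyrosine-quenched decapeptide. Fluorescence (ex 320, em 430) was read at 0 and 20 min at room temperature. Delta was normalized to 5.8 microM ADEP and DMSO/no-enzyme controls.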
Abeta rescue = A-beta toxicity reversal in yeast; yeast expressing A-beta42, growth rescue, OD600, 48 h; response scale: 0% DMSO, 100% iron-clioquinol control; Potency, µM (top dose mostly 46.1 µM), usual class: activators; 410,000 compounds, 0.063% hits; AID 1347071; further: nearly all actives have a fitted effect of over 55% in size
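Growth rescue measured by 600 nm absorbance after 48 h yeast culture at 30 C with compound. Values normalized between DMSO and an equimolar ferric chloride plus clioquinol control.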
MmCpn inh = blocks the Methanococcus maripaludis chaperonin Mm-Cpn. purified Mm-Cpn ATPase, ADP Transcreener TR-FRET. Potency, µM (titrated, usually from 76.9 µM), inactives show top-dose activity, negative = inhibition, actives largely listed as inhibitors. 330,000 compounds, 0.031% hits; further: on the % scale 0 is the no-effect control and ±100 the full control effect; nearly all actives have a fitted effect of over 80% in size
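Compound-treated chaperonin, 25 nM final, turns over 10 uM ATP at 37°C for 30 min following a 10 min preincubation; ADP generated competes with ADP-d2 for Eu-cryptate antibody, lowering FRET.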
FUS suppressor = FUS proteinopathy suppression in yeast; S. cerevisiae FUS-expressing, growth rescue, OD600, 24 h; Potency, µM (series often up to 76.6 µM), hits mostly activators; 390,000 compounds, 0.24% hits;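 further: plate controls were DMSO vehicle for no effect and reference control for full effect; nearly all actives have a fitted effect of over 55% in size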
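Compound concentration series was pinned onto galactose-induced FUS-expressing yeast seeded at OD 0.005. Plates sat 24hr at 30C; absorbance at 600 nm gave growth. DMSO served as background control.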
* = called active by the depositor; i = inactive; ? = inconclusive; · = no result given; [ ] = dose if it differs, or a comment. The list is not random: actives were taken first. Their share in the collection is about 3.6%. Unless noted, the call rests on the fitted dose curve; in most records, active means well fitted curve in the direction sought with a large enough effect; inconclusive means small, poorly fitted or top-dose-only effect, or another doubt; inactive means no such curve, though single readings can be large; an effect the other way counts as inactive or inconclusive. Potency means the concentration at half of the fitted maximal effect.

SMILES	aSyn rescue	TDP43 rescue	ClpP mod	Abeta rescue	MmCpn inh	FUS suppressor
CCOC(=O)c1ccc(-n2c(N)c(C(=O)OC)c3nc4ccccc4nc32)cc1	·	0%	2.8µM*	i	·	i
COc1ccc(NC(=O)c2sc3nc4c(cc3c2N)CCCCCC4)cc1Cl	·	?	13µM*	i	·	i
Cc1ccc(N2C(=O)C(c3c(C)[nH]n(-c4ccccc4)c3=O)(C(F)(F)F)C3=C2CC(C)(C)CC3=O)cc1 (stereo not drawn)	-11%	21%	-1%	i	1%	i
O=C(CN1CCCC1)N1CCCC(c2ccc(F)cc2)c2ccc(F)cc21 (stereo not drawn)	-2%	-3%	2%	i	-1%	i
COC(=O)c1cc(-c2c(C)oc3cc(O)ccc3c2=O)c(C)o1	3%	-20%	25µM*	i	-4%	i
Cc1ccccc1-c1cc(C(=O)NCc2ccc(OC(F)(F)F)cc2)n(CC2CC(c3cccnc3)=NO2)n1 (stereo not drawn)	16%	?	-4%	i	3%	22µM*
COc1ccc2[nH]c3c(N4CCC(O)(c5cccc(C(F)(F)F)c5)CC4)ncnc3c2c1	-15%	20%	32µM*	i	1%	i
COc1ccc(/C=C/C(=O)N2CCN(S(=O)(=O)c3ccccc3Br)CC2)cc1OC	?	22µM*	-12%	i	1%	?
CN(C)CCNc1oc(-c2ccc(COc3ccc(Cl)cc3)o2)nc1C#N	·	11%	?	i	·	i
N#Cc1ccccc1NC(=O)COC(=O)/C=C/c1cn(-c2ccccc2)nc1-c1ccc(Cl)cc1	3%	21%	·	i	3%	i
Cc1ccc(S(=O)(=O)N2CCN(c3nc(-c4ccnnc4)nc4ccccc34)CC2)cc1	?	·	-6%	·	·	·
O=C(Nc1nnc(-c2cccs2)o1)c1cccc(F)c1	29%	13µM*	-2%	11µM*	·	i
C=CCN(CC=C)C(=S)NC(=O)c1ccc(OC)cc1	-10%	26%	-7%	i	-1%	i
CCN(CC)c1nc(C#N)cc(-c2ccc(OC)cc2)n1	-3%	-9%	35µM*	i	-1%	i
CCN(CC(=O)NC1CCS(=O)(=O)C1)S(=O)(=O)c1ccc2ccccc2c1 (stereo not drawn)	-3%	-4%	25µM*	i	-4%	i
N#CCC[C@H]1CC[C@]2(CCCN(C(=O)C3CCCCC3)C2)O1	·	·	·	·	·	i
O=C(Oc1ccccc1/C=C\C(=O)c1cc2ccccc2o1)c1cccc(F)c1	1%	?	-1%	i	-7%	i
COc1cccc2c1cc1c(=O)n(CC(=O)NC3CC3)nc(C)n12	·	10%	?	i	·	i
CC1=NNC(=O)C1CC(=O)N/N=C/c1sccc1C (stereo not drawn)	1%	-18%	·	i	1%	i
Cc1cc(C)c(NC(=O)Cn2nc(-c3ccncc3)ccc2=O)c(C)c1	·	12%	0%	i	·	i
CN(c1cccc(F)c1)c1cc2c(c3c1ccn3C)C1CCC2C1 (stereo not drawn)	0%	15%	8.9µM*	i	·	i
O=C(COc1ccc(Cl)cc1)NCc1ccc(F)cc1	3%	11µM*	1%	i	2%	i
Cc1cccc(-c2nc(C)c(CCNC(=O)c3cccs3)s2)c1	-22%	16µM*	4%	i	·	i
O=C(O)CN1C(=O)/C(=C\C(Br)=C\c2ccccc2)SC1=S	17%	13µM*	6%	i	-2%	i
CCCSc1nc(N)nc(-c2cccs2)c1C#N	-19%	?	25µM*	i	-3%	i
SMILES	aSyn rescue	TDP43 rescue	ClpP mod	Abeta rescue	MmCpn inh	FUS suppressor
Cc1cccc(Cn2c(-c3ccccc3)nc3ccccc32)c1	·	14µM*	-27%	i	·	i
CCCCCCc1cc2cc(S(=O)(=O)c3ccc(F)cc3)c(=O)oc2cc1O	11%	-6%	28µM*	i	1%	i
CCOc1ccc(-c2cc(NC(=O)c3ccc(C)cc3)c(C(=O)OC)s2)cc1	·	6%	?	i	·	i
CCOC(=O)c1cc(-c2nnc(-c3ccc(Oc4ccccc4)cc3)o2)c(C)nc1C	-1%	2%	3.2µM*	i	1%	i
Nc1c(C(=O)NC2CCCCC2)c2nc3ccccc3nc2n1/N=C/c1ccco1	·	·	·	·	-3%	·
Cc1cc(=O)oc2c3c4c(cc12)OCCN4CCC3	-7%	?	22µM*	i	-9%	i
COc1ccc(S(=O)(=O)c2ccc(OC)c(OC)c2)cc1OC	0%	8%	32µM*	i	-3%	?
Cc1ccc(NC(=O)COC(=O)c2ccco2)cc1	-17%	14%	-2%	i	-1%	i
Cc1ccc(N2CCN(C(=O)C(=O)c3cccc([N+](=O)[O-])c3)CC2)cc1	-3%	16µM*	-2%	i	·	i
O=C(NCCCNC(=O)c1cncc(O)c1)c1cncc(O)c1	0%	4%	·	i	-1%	i
COC(=O)c1cc(NC(=O)c2cc3c(-c4ccccc4F)nn(C)c3s2)cc(C(=O)OC)c1	·	3%	-10%	i	·	i
Cc1nc2nc(NC(=O)c3ccccc3F)[nH]n2c(=O)c1Cl	·	7%	-1%	i	·	i
COc1ccc(OC)c2sc(N(Cc3cccnc3)C(=O)c3ccco3)nc12	·	12%	-8%	i	·	i
Cc1ccc(C(=O)Nc2cccc(N(C)S(C)(=O)=O)c2)cc1S(=O)(=O)Nc1ccccc1	10%	-24%	-1%	i	2%	35µM*
Cc1ccc(-n2c(N)c(S(=O)(=O)c3ccccc3)c3nc4ccccc4nc32)cc1	-3%	-13%	·	i	-1%	i
c1ccc(-c2cc3nc(NCc4ccc5c(c4)OCO5)ccn3n2)cc1	14%	14µM*	5%	?	·	?
COc1ccc(N2C(=O)NC3CC2(C)Oc2ccccc23)cc1 (stereo not drawn)	6%	13%	·	i	1%	i
COc1ccc(-c2noc(-c3cc(C(C)C)[nH]n3)n2)cc1	·	20µM*	-2%	?	·	i
C=CC[C@@H](CC(=O)N(CCO)Cc1ccccc1)C(=O)N[C@H](COC(=O)[C@@H](CC=C)CC(=O)OC(C)(C)C)Cc1ccccc1	-1%	0%	4%	i	-1%	?
COc1ccc(CNC(=O)c2cc(Nc3ccccc3C)nc3ccccc23)cc1	·	10%	186%	i	·	i
